# Experimental data published in ChEMBL document CHEMBL3988442, “University of Dundee, Small-Polar-MMV Screening Library” (2021).
# Hit rate of the full screen: of about 48,000 compounds, about 13,000 (27%) showed an effect of 50% or more. The list shows a part of the results.
# Tested on: Wolbachia pipientis
# Assay: Anti-Wolbachia Cell-Based Screen
# Assay type: functional
# Set-up: scale not given: in the data most compounds retested in dose-response had high values
# Conditions: 5 µM
row,SMILES,Percent Effect [%]
1,O=C(Nc1ccc(CCN2CCC(O)CC2)cc1)Nc1cccnc1,-10.88
2,O=C1Nc2ccccc2/C1=C1\CCCN1,133.6
3,O=C(C1CC=CC1)N1C[C@@H]2[C@@H](C1)OCC(=O)N2Cc1cccnc1,-8.253
4,CN1CCCN(CCCNC2CCc3cc4c(cc32)OCCO4)CC1 (stereo not drawn),-2.164
5,c1cc(C2CCCN2CC2CCCCC2)n[nH]1 (stereo not drawn),159.6
6,CC(C)Cc1cn(C2CCN(C(C)CCn3cccn3)CC2)nn1 (stereo not drawn),2.161
7,CCn1cnnc1C1CCN(C(=O)c2cccc(C)c2C)CC1,94.12
8,CCS(=O)(=O)N1C[C@H]2CN(Cc3ccc(OC)cc3)C(=O)[C@H]2C1,106.9
9,CCc1n[nH]c(C2CN(Cc3csc(C4CCCC4)n3)CCO2)n1 (stereo not drawn),5.778
10,O=S1(=O)CCC(N(Cc2nc(-c3ccccn3)no2)Cc2cccs2)C1 (stereo not drawn),124.4
11,Cl.NC(=O)COc1ccc(CNCc2ccc(F)cc2F)cc1,-6.385
12,O=C(CCc1ccsc1)NCC1CCN(Cc2cccs2)CC1,-16.57
13,N#Cc1cccnc1OC1CCN(C(=O)NCc2ccccc2)CC1,7.798
14,COc1ccc(C2(c3nc(-c4cccnc4)no3)CCOCC2)cc1,-4.756
15,O=C(O)C(F)(F)F.O=C(O)C(F)(F)F.c1cnn(CCCO[C@@H]2CC[C@H]3[C@H]2OCCN3CC2CC2)c1,100.5
16,CCc1noc(CN(C)C(=O)c2ccnc(OC3CCC3)c2)n1,-5.488
17,CCCc1cc(C(=O)N(C)Cc2cccc3ncccc23)n(C)n1,20.91
18,COCCCC1(CO)CCCN(Cc2nccs2)C1 (stereo not drawn),3.777
19,Cc1nc2cc(C(=O)N(CCN(C)C)CCN(C)C)ccc2n1C,-1.95
20,O=C(c1cccs1)N1CC(C(=O)N2CCCC2)C2(CCOCC2)C1 (stereo not drawn),-9.07
21,O=C(Nc1cc(C(F)(F)F)c[nH]c1=O)C1CCNCC1,76.16

row,SMILES,Percent Effect [%]
1,CC(C)CN1CCN(Cc2nc3c(s2)CCCC3)[C@H]2CS(=O)(=O)C[C@H]21,-7.173
2,CC(C)NC(=O)C1CN(Cc2cccs2)Cc2ccnn2C1 (stereo not drawn),-1.449
3,Cc1noc(CCCC(=O)NCC(c2ccco2)N2CCCC2)n1 (stereo not drawn),1.423
4,CN(C)Cc1cnc2n1CCN(C(=O)NC1CCCC1)CC2.O=C(O)C(F)(F)F,-15.13
5,CCC(C)(C)n1nnnc1C(c1cccs1)N1CCCCC1 (stereo not drawn),117.5
6,CNS(=O)(=O)c1ccccc1N1CCN(C(C)C(N)=O)CC1 (stereo not drawn),-9.322
7,CCN(CC)C(=O)N1CCOCC1c1c(C)nn(C)c1C (stereo not drawn),7.192
8,Cc1nc(=O)c2ccccc2n1C1=CCN(CC(=O)NC(C)C)CC1,121.8
9,COc1ccc(C)cc1NC(=O)Nc1cnc(N2CCCC2)nc1,135.2
10,Cc1nc(-c2cc(C(=O)N3CCN(C)CC3)c3ccccn23)cn1C,1.368
11,Cc1nc2c(c(N3CCCC(CO)C3)n1)CCN(Cc1ccco1)CC2 (stereo not drawn),-5.863
12,O=C(c1cc(Br)ccc1-n1cnnn1)N1CCCCC1,184.2
13,Cc1nc(N(C)C)nc(-c2cccc(-c3ccn(CCCO)n3)c2)c1C,91.5
14,O=S(=O)(Cc1ccccc1)NCCNc1ccc(-n2cccc2)nn1,11.81
15,O=C(c1ccccn1)N1C[C@@H]2CC[C@H](C1)N(C(=O)CCC(F)(F)F)C2,-20.57
16,CC(NCc1ccncc1)c1cc(F)ccc1N1CCN(C)CC1 (stereo not drawn),-0.924
17,Cc1cccc(N2CCC3(CCCN3Cc3c(C)nn(C)c3C)CC2)n1,12.41
18,CN(Cc1cccc(F)c1)C(=O)CS(=O)(=O)Cc1ccc(Cl)c(Cl)c1,7.071
19,CC(C)CC(=O)N1CCc2ccc(S(=O)(=O)N3CCN(C)CC3)cc2C1,0.4144
20,Cc1ccccc1S(=O)(=O)NC(=O)C1(c2cccc(Cl)c2)CC1,3.29
21,COc1cccc(OCC(=O)NS(=O)(=O)c2ccc(Br)s2)c1,93.04

row,SMILES,Percent Effect [%]
1,Cc1ncc(CNC(CCO)C2CCCCC2)s1 (stereo not drawn),-8.339
2,O=c1cc2c(nn1CN1CCOCC1)CCC2,1.556
3,CN1CC2(CCN(Cc3ncc[nH]3)CC2)CC1=O,-5.481
4,CCN1CCN(S(=O)(=O)N2CCCCCC2)[C@H]2CS(=O)(=O)C[C@H]21,2.124
5,CCN1CC(C(=O)N2CCN(c3cnn(C)c(=O)c3)CC2)CCC1=O (stereo not drawn),2.003
6,CCOCC(O)CN1CCN(C(=O)c2ccccc2Cl)CC1 (stereo not drawn),-0.07038
7,COc1nc(C)c(C(=O)NCc2cc(N3CCOCC3)ncn2)s1,-8.084
8,CC(=O)N1[C@H](Cn2cncn2)C[C@@H]2CN(S(C)(=O)=O)CC[C@@H]21,-6.775
9,CC(C)Nc1cccc(C(=O)NCC(O)c2cccc(F)c2)c1 (stereo not drawn),-13.04
10,O=C(NC1CCC(O)CC1)c1cnc2c(cnn2C2CCCC2)c1 (stereo not drawn),-3.379
11,CCOC(=O)c1nc(CN2CCN(C(C)C(=O)NC3CC3)CC2)cs1 (stereo not drawn),-13.36
12,CCc1nc(CN2CCCN(C(=O)CCc3ccco3)CC2)cs1,-5.985
13,O=C1COC2(CCN(C(=O)c3ccoc3)CC2)CN1Cc1cccnc1,89.17
14,CS(=O)(=O)c1ccc(OCCNCc2ccc(F)cc2)cc1,-11.24
15,Cc1cc(NCCc2c(C)n[nH]c2C)nc(-c2cccnc2)n1,90.29
16,Cc1nc(C)c(C(=O)NCCNc2cc(N3CCCC3)ncn2)s1,20.28
17,CCCn1c(NC(=O)CNC(=O)OCC)nc2ccccc21,-6.336
18,CNC(=O)[C@H]1CCS(=O)(=O)[C@@H]2CN(Cc3ccc(OC)cc3)C[C@H]12,0.06663
19,CC(NC(=O)NCCn1ccnc1)c1ccc2c(c1)NC(=O)CO2 (stereo not drawn),-0.9133
20,O=C(C1CC1)N1CCC2(CCN(Cc3cccc(F)c3)CC2)CC1.O=C(O)C(F)(F)F,10.09
21,Cc1csc(N2CCN(C(=O)CCc3nccs3)CC2)n1,0.8841
